Experimental data published in the supplement of paper PMC9177965.
“And” between values parts separate entries of the source, which are not always exact repeats. Equal entries are not always repeated.

What follows are compounds tested on HT29 sg-Ctrl (RNF43 wildtype) (assay: cell viability activity relative to DMSO (negative = inhibition); higher = more viable cells (less growth inhibition)). Conditions: 5 µM; 96 h.
Method: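 Broad Repurposing Library primary screen at a single dose of 5 uM. HT29 sg-Ctrl and HT29 RNF43 G659fs CRISPR-edited isogenic cells were seeded at 2500 cells/well in 384-well plates in duplicate and treated for 96 h. Viability was read by CellTiter-Glo and reported as % activity relative to DMSO, with MG132 as the positive control (negative = growth inhibition).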

Compared with CC(C)(N)c1cc(C(=O)N[C@@H]2CCc3ccc(Oc4ccnc5c4CCC(=O)N5)cc3C2)cc(C(F)(F)F)c1, O=C(c1c(F)ccc(NS(=O)(=O)N2CC[C@@H](F)C2)c1F)c1c[nH]c2ncc(-c3cnc(C4CC4)nc3)cc12 is lower in cell viability activity: -59.3% for the first, -69% for the second.

First: COCCOc1ccc2c(c1)ncn2-c1ccc2cccc(N3CCC(N)CC3)c2n1
Second: C=CC(=O)Nc1cccc(Oc2nc(Nc3ccc(N4CCN(C)CC4)cc3)ncc2Cl)c1
The cell viability activity of the first is lower: -94.6% for the first, -58% for the second.

First: O=C(/C=C\n1cnc(-c2cc(C(F)(F)F)cc(C(F)(F)F)c2)n1)N1CC(F)(F)C1
Second: CCCCc1nc2cc(/C=C/C(=O)NO)ccc2n1CCN(CC)CC
The cell viability activity of the first is higher: -68% for the first, -98.6% for the second.

Compared with CN(C)CCCCC(=O)Nc1ccc(NC(=S)NC(=O)c2ccc(C(C)(C)C)cc2)cc1, CCN(CC)Cc1ccc2cc(COC(=O)Nc3ccc(C(=O)NO)cc3)ccc2c1 is higher in cell viability activity: -91.9% for the first, -84.2% for the second.

Compared with COc1cc(N2CCC(N3CCN(C)CC3)CC2)ccc1Nc1ncnc(Nc2ccccc2S(=O)(=O)C(C)C)n1, Cc1cc(Nc2cc(N3CCN(C)CC3)nc(Sc3ccc(NC(=O)C4CC4)cc3)n2)n[nH]1 is lower in cell viability activity: -27.7% for the first, -38.2% for the second.

Compared with CS[C@H]1SC[C@H]2C(=O)N(C)[C@@H](C(C)C)C(=O)OC[C@@H](NC(=O)c3cnc4ccccc4n3)C(=O)N[C@@H](C)C(=O)N(C)[C@@H]1C(=O)N(C)[C@@H](C(C)C)C(=O)OC[C@@H](NC(=O)c1cnc3ccccc3n1)C(=O)N[C@@H](C)C(=O)N2C, CC[C@@H](C)Nc1cc(C(=O)N[C@H]2C[C@H]3CC[C@@H](C2)N3c2ccc(C(=O)C3CC3)cn2)c(C)cc1C(N)=O is higher in cell viability activity: -86.6% for the first, -84.4% for the second.

Compared with CC(C)CCN1c2nc(Nc3cc(F)c(O)c(F)c3)ncc2N(C)C(=O)C1C (stereo not drawn), CCN(CC)CC1CCN(c2ncc3ncnc(Nc4ccc(F)c(Cl)c4)c3n2)CC1 is lower in cell viability activity: 4.41% for the first, -16.4% for the second.

Going from CCNC(=O)C#Cc1ccc2c(C(=Nc3ccc(CN(C)C)cc3)c3ccccc3)c(O)[nH]c2c1 to CCS(=O)(=O)Nc1ccc2[nH]c(O)c(C(=Nc3ccc(CN4CCCCC4)cc3)c3ccccc3)c2c1, the cell viability activity rises from -96.8% to -75.4%.

Cc1ccc(/C=C2\CNC/C(=C\c3ccc(C)cc3)C2=O)cc1 and Cc1cc(O)c(-c2ccc([C@@H](C)CN)cc2)c2c1[nH]c(=O)c1sccc12 are the same in cell viability activity: -92.7% for the first, -92.7% for the second.

Going from C#C[C@]1(O)CC[C@H]2[C@@H]3CCC4=C(CCC(=O)C4)[C@H]3CC[C@@]21C to C[C@]12CC[C@@H]3c4ccc(O)cc4C[C@@H](CCCCCCCCC[S+]([O-])CCCC(F)(F)C(F)(F)F)[C@H]3[C@@H]1CC[C@@H]2O (stereo partly drawn), the cell viability activity rises from -59.4% to -38.5%.

First: C[C@H]1O[C@H](O[C@H]2[C@H](O)[C@@H](O)[C@@H](O[C@H]3[C@H](O)[C@@H](O)C(O)O[C@@H]3CO)O[C@@H]2CO)[C@H](O)[C@@H](O)[C@@H]1N[C@H]1C=C(CO)[C@@H](O)[C@H](O)[C@H]1O (stereo partly drawn)
Second: Nc1nccc2c1ncn2C1C=C(CO)C(O)C1O (stereo not drawn)
The cell viability activity of the first is lower: -86.3% for the first, -46.7% for the second.

First: N#CC1(c2ccc(NC(=O)c3cccnc3NCc3ccncc3)cc2)CCCC1
Second: Clc1ccc(NN=C(c2ccccc2)c2ccccn2)nc1
The cell viability activity of the first is higher: -22.7% for the first, -65.6% for the second.

Going from CCCSc1ccc2[nH]c(NC(=O)OC)nc2c1 to CCOC(=O)[C@H](Cc1ccccc1)NC(=O)c1cc(Cl)c(OCCN2CCN(C)CC2)c(Cl)c1O, the cell viability activity rises from -76.8% to -41.2%.

Going from Fc1ccc(-n2cc(CCCCN3CCC4(CC3)OCc3ccccc34)c3ccccc32)cc1 to CN(C)C(=O)C(CCN1CCC(O)(c2ccc(Cl)cc2)CC1)(c1ccccc1)c1ccccc1, the cell viability activity falls from -62.5% to -75.2%.

Compared with COc1ccc(-c2cc3c(C)nc(N)nc3n([C@H]3CC[C@H](OCCO)CC3)c2=O)cn1, NS(=O)(=O)OC[C@@H]1C[C@@H](n2ccc3c(N[C@H]4CCc5ccccc54)ncnc32)C[C@@H]1O is higher in cell viability activity: -84.6% for the first, -63.2% for the second.

Compared with COc1cc(/C=C/c2ccc(OC)cc2OC)cc(OC)c1, COc1ccc(/C=C\c2cc(OC)c(OC)c(OC)c2)cc1O is higher in cell viability activity: -75.7% for the first, -58.3% for the second.

Compared with Cc1cccc(/C=N/Nc2cc(N3CCOCC3)nc(OCCc3ccccn3)n2)c1, Cc1ccccc1CN1C(=O)C2=C(CCN(Cc3ccccc3)C2)N2CCN=C12 is lower in cell viability activity: -62.4% for the first, -76.7% for the second.

First: COc1cc(/C=C/C(=O)CC(=O)/C=C/c2ccc(O)c(OC)c2)ccc1O
Second: COc1ccc2c(c1)c(C1=C(c3c[nH]c4ccccc34)C(=O)NC1=O)cn2CCCN(C)C
The cell viability activity of the first is higher: -84.2% for the first, -88.9% for the second.

NC(=O)Nc1cc(-c2cccc(F)c2)sc1C(=O)N[C@H]1CCCNC1 gave a cell viability activity of -32.6%.

With COc1cccc2c1C(=O)c1c(O)c3c(c(O)c1C2=O)C[C@@](O)(C(C)=O)C[C@@H]3O[C@H]1C[C@H](N)[C@H](O)[C@H](C)O1 the cell viability activity was -96.9% and -95.8% and -96%.
